For one test, the target named is RNF14. In words: pooled miR-30 sensor sort-seq; sequence = guide strand. Conditions: shRNA.
AATATCGTCGTCAACATCCACA returned a sensor-assay potency score (higher = more potent) of -1.06.
With TAAAACATGGTGAACCAGGGTC, the sensor-assay potency score (higher = more potent) turned out to be 0.147.
Regarding TTTGAGTTCTTCTCTAGCCACT, the sensor-assay potency score (higher = more potent) was -1.03.
For TTTATTAGCCTCATCCGCTTGC, the sensor-assay potency score (higher = more potent) worked out at 0.884.
Same read-out and setting: with TATCGTCGTCAACATCCACAGC the figure was -0.981.
The sequence TTTCTGAGAACCAATCTTGAGC registered a sensor-assay potency score (higher = more potent) of -0.733.
Sequence TCTAAATTCATCTCCATCGTAA came in with a sensor-assay potency score (higher = more potent) of 0.0572.
Still for that read-out and setting: with ATGTCATCTTGTTACATCCGTC the figure was -0.926.
For TATCTTGAAATTCTGTGGCAAA, the sensor-assay potency score (higher = more potent) is -1.02.
Sequence TTCTTCTCTAGCCACTCCTTAC registered a sensor-assay potency score (higher = more potent) of -0.95.
Same read-out and setting: with TTACTTTGTGTACTTGACGGAA the figure was -0.835.
The same measure, in the same setting: with TCATCTTGTTACATCCGTCTAA the figure was 0.00357.

The next test deals with RNF157. Described as above. Conditions: shRNA.
For TTGAGTTTGAGTCCCTGACTGC, the sensor-assay potency score (higher = more potent) was -0.461.
In turn, TTGTCTTTGGGAATGTAGCTGG registered a sensor-assay potency score (higher = more potent) of 0.177.
Regarding TTGTACTGCACAGTCTCCGACT, the sensor-assay potency score (higher = more potent) was -0.593.
As for TTCAATTCCATAGATCTCCTGA, the sensor-assay potency score (higher = more potent) was 0.823.
In turn, TACCATTCTGGAACTCTTCCGT had a sensor-assay potency score (higher = more potent) of 0.188.
TAAGGAAACACAACTGGTCTGT gave a sensor-assay potency score (higher = more potent) of 0.685.
Take TTCCTCTTCATGCAGCACGGAA: the sensor-assay potency score (higher = more potent) is -1.64.
Sequence TTGAGTCCCTGACTGCTGCTGT yielded a sensor-assay potency score (higher = more potent) of 0.522.
In the case of TTCCTCAGCACATTTGACGAGC, the sensor-assay potency score (higher = more potent) was -0.263.
In turn, TTTCGGATATTGACCAGGCTTC gave a sensor-assay potency score (higher = more potent) of -1.09.
In turn, TACTTGTTTCTGTTTGAGGGGC gave a sensor-assay potency score (higher = more potent) of 0.142.
Same read-out and setting: with TTGAGTCAAACTTCTCTCCTCC the figure was 0.532.

The record behind these values is the OligoGym collection.
Also: reference of the scale not given here.
